Results filed as inconclusive are left out. Values without a mark were called inactive. Calls come from the whole dose curve; as a rule, active = well fitted cell-killing curve with a large enough effect; inconclusive = small, poorly fitted or top-dose-only effect, or effect the other way; inactive = no such curve, though single readings can be large or run the other way.
Test: Cell Viability - LYMP2-004 (AID 966);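 note: cells exposed to compound for 24 h; plate controls were DMSO only for no effect and tetraoctylammonium bromide control for full effect; nearly all actives have a fitted effect of over 65% in size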
Conditions: LYMP2-004 lymphoblastoid cell viability, qHTS; series mostly up to 92.2 µM; activity change, negative = cytotoxicity: at the top concentration
Source text: NIH Chemical Genomics Center [NCGC]
NIH Molecular Libraries Screening Centers Network [MLSCN]
National Institutes of Environmental Health Sciences [NIEHS]
National Toxicology Program [NTP]
We have developed a 1536-well cell-based assay for quantitative high throughput screening (qHTS) against a number of cell lines to determine in vitro cytotoxicity of small molecules. This particular assay uses a human lymphoblastoid cell line (LYMP2-004) purchased from Coriell Institute for Medical Research.
NCGC Assay Protocol Summary:
The CellTiter-Glo luminescent cell viability assay (Promega) is a homogeneous method to measure the number of viable cells in culture. The end point readout of this assay is based on quantitation of intracellular ATP, an indicator of metabolic activity, using the luciferase reaction. Luciferase catalyzes the oxidation of beetle Luciferin to oxyluciferin and light in the presence of ATP. The luminescent signal is proportional to amount of ATP present.
Using the CellTiter-Glo luminescent cell viability assay, the amount of cellular ATP was measured in the lymphoblastoid cell line with complete culture medium following compound treatment for 24 hours. The assay was performed in opaque white Kalypsys 1536-well plates. In the screen, tetraoctylammonium bromide was used as positive control. Library compounds were measured for their ability to cause acute toxicity in the cell line, as reflected by a decrease in intracellular ATP levels, in a concentration-dependent manner. […] AC50 values were determined from concentration-response data modeled with the standard Hill equation.
qHTS protocol for CellTiter Glo lymphoblastoid cellular assay
[Step] [Parameter] [Value] [Description]
1. Reagent; 5 uL; 2500 lymphoblastoid cells/well
2. Time; 5 hr; 37 C incubation
4. Controls; 23 nL; Tetraoctylammonium bromide 6.4pM to 92 uM
5. Time; 24 hr; 37 C incubation
6. Reagent; 5 uL; CellTiter Glo reagent
7. Time; 30 min; Room Temperature
8. Detection; Luminescence; Viewlux plate reader
Keywords: cell viability, cytotoxicity, lymphoblastoid cell line, luminescence, NTPHTS, NTPHTS_NCGC, NIEHS, DSSTox, MLSMR, MLSCN, NIH Roadmap, qHTS, NCGC
With `Cc1ccccc1O` the “activity change, negative = cytotoxicity” value was 5.17%. With `COC(=O)c1ccccc1C(=O)OC` the “activity change, negative = cytotoxicity” value was -0.0516%. For `CCOc1cc(C=O)ccc1O`, the “activity change, negative = cytotoxicity” value was 15.9%. For `c1ccc(Nc2ccc3ccccc3c2)cc1`, the “activity change, negative = cytotoxicity” value was -10.6%. With `O=Cc1ccccc1` the “activity change, negative = cytotoxicity” value was -4.51%. For `Oc1ccccc1Cl`, the “activity change, negative = cytotoxicity” value was 6.13%. In the case of `c1ccc2c(c1)-c1cccc3cccc-2c13`, the “activity change, negative = cytotoxicity” value is reported as 12.5%. For `Oc1c(Cl)c(Cl)c(Cl)c(Cl)c1Cl`, the “activity change, negative = cytotoxicity” value was -6.25%. In the case of `CC(C)COC(=O)c1ccccc1C(=O)OCC(C)C`, the “activity change, negative = cytotoxicity” value is reported as -3.02%. In the case of `CC(=O)/C=C/c1ccccc1`, the “activity change, negative = cytotoxicity” value is reported as 12.2%. In the case of `CCOC(=O)c1ccccc1N`, the “activity change, negative = cytotoxicity” value is reported as 5.88%. For `COC1=CC(=O)OC(CCc2ccc3c(c2)OCO3)C1` (configuration not stated), the “activity change, negative = cytotoxicity” value was -35.5%.

Reference: PubChem BioAssay (NCATS)
